From PubChem BioAssay
HDAC3 inhib – human HDAC3 inhibition; O15379; recombinant HDAC3, fluorogenic peptide/trypsin coupled, fluorescence; inhibition, % at 8.3 µM; hit rate 0.15% among 320,000; AID 2718; in the data active means inhibition above about 26%, passing the limit was not always enough; inconclusive means no clear call, values can overlap the other calls
ALR H2O2 inh – human ALR oxidase inhibition via reduced H2O2; P55789; purified ALR, DTT oxidation, H2O2 HRP-luminol luminescence; inhibition, % (concentration not given with the values); hit rate 3.8% among 290,000;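 active means mean replicate inhibition above about 79%, with every replicate also reaching it, limit read from the data; inconclusive means only one of the two criteria met; inactive means mean below limit and not every replicate reaching it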
Target sequence (P55789 whole entry, looked up): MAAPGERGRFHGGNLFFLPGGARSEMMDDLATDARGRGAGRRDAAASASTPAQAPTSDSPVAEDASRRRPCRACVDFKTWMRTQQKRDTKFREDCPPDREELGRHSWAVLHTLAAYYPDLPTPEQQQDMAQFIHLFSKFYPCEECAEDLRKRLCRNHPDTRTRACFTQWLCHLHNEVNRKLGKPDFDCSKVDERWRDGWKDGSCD
GC-A act – GC-A (human) enzyme activation. P16066. AID 1671463. activation, % at 10 µM. hit rate 0.14% among 370,000. HEK293 GC-A cells, cGMP TR-FRET, EC30 ANP; 0% at EC30 ANP, 100% saturating ANP; in the data active means activation above about 40%
NPR2 activator – GC-B (human) receptor activation | activation, % at 10 µM | hit rate 0.11% among 370,000 | HEK293-GC-B cells, CNP EC30, cGMP TR-FRET; 0% at EC30 CNP, 100% saturating CNP | AID 1920062;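 active means activation at 10 µM reaching about 35% in either raw or pattern-adjusted values, limit read from the data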
The depositor's hits bear a star; u = inconclusive; x = not tested or not shown. The full list was thinned out, with hits kept by preference.

SMILES | HDAC3 inhib | ALR H2O2 inh | GC-A act | NPR2 activator
O=C(c1ccc(F)cc1)C1CCN(CCCn2c(=O)[nH]c3ccccc32)CC1 | x | x | -20 | -8
N#Cc1cnn2cc(-c3ncc(C(F)(F)F)cc3Cl)cnc12 | 3 | 85* | 0 | -3
O=C(NC1CCCC1)c1cccc(Oc2ccccc2)c1 | -8 | 2 | 2 | 4
CCCN(C(=O)/C=C/c1nc2ccccc2s1)C1CCS(=O)(=O)C1 (stereo not given) | -2 | 43 | 2 | -4
COc1cc(/C=N/NC(=O)c2cccc(C(=O)N/N=C/c3ccc(O)c(OC)c3)n2)ccc1O | 6 | 2 | -9 | -2
O=C(NCCCn1ccnc1)C(=O)NCC(c1ccco1)N1CCN(c2ccccc2)CC1 (stereo not given) | 8 | 99* | 4 | 5
CC(=O)Nc1ccc(C=NNc2ccc(S(=O)(=O)Nc3ccccc3C(=O)O)cc2[N+](=O)[O-])cc1 | 13 | 48 | -4 | 3
CCOC(=O)c1c(NC(=O)COc2cccc3c2CCN(C)C3=O)sc2c1CCC2 | 3 | 87* | -10 | -8
CCOc1cc(/C=N/Nc2nc(N3CCCC3)nc(N3CCCC3)n2)ccc1O | 8 | 99* | 2 | 5
COC(=O)[C@]12C[C@H](CC(=O)NCc3ccc(C)o3)C(=O)N(CCC3=CCCCC3)C1=C[C@H](C(C)C)O[C@@H]2C1CC1 | x | x | -2 | -3
Nc1ccc(NC(=O)c2ccco2)c(Cl)c1 | x | 99* | 1 | -1
O=CN1CCN(C(=O)Cc2ccc(Cl)cc2)CC1 | x | x | 4 | 5
COC(=O)c1ccc2nc(-c3ccccc3)c(Cc3ccc(C)cc3)n2c1 | x | x | 30 | 39*
CN(C)CCn1c2c(c(SCC(=O)Nc3nccs3)nc1=O)CCCC2 | 1 | 96* | 0 | 6
Cc1cc(O)c(CN(C)C)c2c1C(=O)/C(=C/c1ccco1)O2 | 16 | -10 | -2 | -2
CC(C)(C)OC(=O)N1C(=O)[C@](OC(=O)c2ccccc2)(c2ccc(F)cc2)c2ccccc21 | x | x | -2 | -6
O=C1CC(NNC(=O)c2cccc(F)c2)C(=O)N1 (stereo not given) | 3 | 92* | -1 | 1
COc1cccc(CNn2cnnc2)c1O | 6 | 85* | 3 | 3
O=c1c(OC2OC(CO)C(O)C(O)C2OC2OC(CO)C(O)C(O)C2OC2OC(CO)C(O)C(O)C2O)c(-c2ccc(O)c(O)c2)oc2cc(O)cc(O)c12 (stereo not given) | 7 | 99* | -2 | -1
CCCOc1ccc(Cn2c(C)nc([N+](=O)[O-])c2SCC(O)COC)cc1[N+](=O)[O-] (stereo not given) | 4 | 99* | 2 | -3
COc1ccccc1/C=C/C=N/NC(=O)c1ccccn1 | x | -9 | 21 | -4
CN(C)c1ccc(/C=C/C(=O)c2ccc(O)cc2)cc1 | x | x | -3 | -5
CCc1ccc(CCNC(=O)OCCCN2CCC3(CCC(C)CC3)C2=O)cc1 (stereo not given) | x | x | -4 | -3
COC(=O)c1c(N)c(C#N)c2n1CCCCC2 | 1 | 9 | 0 | 2
CCOC(=O)c1cc(C#N)c(SCC(N)=O)[nH]c1=O | -14 | -17 | -2 | -4
SMILES | HDAC3 inhib | ALR H2O2 inh | GC-A act | NPR2 activator
Nc1nc(OCC2CCCCC2)c2[nH]cnc2n1 | 1 | 97* | 2 | 0
NC(=O)CSc1nnc(CSc2ncccn2)n1-c1ccccc1 | -3 | x | -3 | -3
Cc1cccc(CSC2=NCCN2C(=O)C2CC2)c1 | 0 | 8 | -3 | 10
COc1ccc(C(=O)CSc2cc(C)nc3nc(C)nn23)cc1OC | 5 | 98* | 3 | -9
O=C(c1ccc(Br)o1)N1CCN=C1SCc1cccc(F)c1 | -1 | 58 | 7 | 6
O=C(CSc1nc2c(sc3ccccc32)c(=O)n1CCO)NCc1ccco1 | -2 | 3 | -3 | -2
COc1ccc(CC2=CC(=O)c3ccccc3C2=O)cc1 | 10 | 50 | 14 | 16
S=c1[nH]nc(COc2ccc3ccccc3c2)o1 | 7 | 30 | 1 | -16
CN(C(=O)OC(C)(C)C)c1ccc(-c2nc3ccccc3s2)cc1 | -9 | -11 | 2 | -2
Cc1csc(NC(=O)CSc2nncc(=O)n2N)n1 | 1 | 98* | 1 | 7
O=C(COC(=O)CSc1nnc(-c2ccc(Cl)cc2)o1)NCc1ccc2c(c1)OCO2 | 8 | 11 | 63* | 4
CCOC(=O)c1ccc(NC(=O)CSc2nc3sc(C(=O)O)c(C)c3c(=O)[nH]2)cc1 | 1 | 98* | 1 | 0
CC(C)c1c(C(=O)N/N=C/c2ccc(C(F)(F)F)cc2)nnn1-c1nonc1N | 4 | -1 | -6 | 10
CC(=O)Nc1ccc(NC(=O)CSc2nc(N)c(NC(=O)c3ccco3)c(=O)[nH]2)cc1 | -5 | 99* | -1 | 7
O=C(N/N=C/c1ccc(OC(F)F)cc1OC(F)F)NC1CCCCC1 | 29* | 8 | 3 | 6
CC1=NN(c2ccc(C)cc2C)C(=O)C1C(c1cccc(O)c1)C1C(=O)N(c2ccc(C)cc2C)N=C1C (stereo not given) | 4 | 12 | x | x
O=C(Nc1ccccc1OC(F)F)c1ccc(-n2cncn2)c([N+](=O)[O-])c1 | 2 | 2 | -2 | -2
NC(=O)c1ncn([C@@H]2O[C@H](C(=O)N[C@H](Cc3ccccc3)C(=O)O)[C@@H](O)[C@H]2O)n1 | x | x | 6 | 5
COc1ccc(-n2c(C)cc(C(=O)CSc3ccc(NC(C)=O)cc3)c2C)cc1 | 11 | 97* | -1 | 4
COc1ccccc1CNC(=O)c1cccc(N(C)C)c1 | -10 | 42 | -8 | 2
O=C(N[C@@H]1CC[C@H]2SC[C@H](C(=O)O)N2C1=O)OCC1c2ccccc2-c2ccccc21 | x | x | 4 | 1
C1=C(c2ccccc2)CCN(c2nc3ccccc3n3cnnc23)C1 | -3 | 95* | -2 | -3
COCCCn1c(=S)[nH]c2sc3c(c2c1=O)CCCS3 | 7 | 99* | -2 | -8
C/C(=N\NS(=O)(=O)c1ccc(Br)cc1)c1ccc2c(c1)OCO2 | -2 | 31 | 1 | 6
COc1cc(/C=N/N=C2\CC3CCC2(C)C3(C)C)ccc1O (stereo not given) | 12 | 99* | -3 | 5
SMILES | HDAC3 inhib | ALR H2O2 inh | GC-A act | NPR2 activator
Cc1cccc(/C=N/n2c(-c3ccco3)n[nH]c2=S)c1 | 14 | 97* | 4 | -4
O=C(NC1CCCCCC1)C1CCCN1S(=O)(=O)c1cccc2cccnc12 (stereo not given) | 5 | 97* | -3 | -3
Cn1cc(/C=C/c2cc[n+](C)cc2)c2cc(Cl)ccc21 | 5 | x | -2 | -7
Cc1c(NC(=O)CN2CCN(c3ccc(O)cc3)CC2)c(=O)n(-c2ccccc2)n1C | 7 | 99* | 1 | 5
CCc1ccc(C2=CC(c3cc(Br)ccc3F)n3ncnc3N2)cc1 (stereo not given) | -1 | 3 | 11 | 2
CC(C)N1CCSC1=S | x | x | -1 | 0
CN(C(=O)N1CCN(S(=O)(=O)c2ccccc2)CC1)c1ccccc1 | 3 | -2 | -1 | 4
COc1ccc(N2CCN(C(CNC(=O)C(=O)NCCCn3ccnc3)c3ccco3)CC2)cc1 (stereo not given) | -1 | 83* | 1 | 6
